The record followed here is PubChem BioAssay (EPA / NIEHS).

Calls of active or inactive are those of the source. Rule for the calls: active = hit-call score of the fitted dose curve at least 0.9, where 1 is the maximum; inactive = score below 0.9.

Read-out in experiment [1]: serum amyloid A (SAA), SAA1 (gene 6288)
In words: BSK_CASM3C_SAA: BioMAP Diversity Plus: CASM3C Assay for serum amyloid A (SAA) Biomarker Activity (AID 2283049).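 Note: SAA protein level quantified by ELISA.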 The following applies: primary human coronary artery smooth muscle cells; actives raise or lower the signal.

Experiment [2] is described as follows: BSK_CASM3C_SRB: Viability Assessment in the BioMAP Diversity Plus: CASM3C Assay (AID 2283050).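 Note: total protein by SRB staining as cytotoxicity measure in parallel cultures.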 To be noted: primary human coronary artery smooth muscle cells.
Read-out in experiment [3]: Thrombomodulin, THBD (gene 7056)
In words: BSK_CASM3C_Thrombomodulin: BioMAP Diversity Plus: CASM3C Assay for Thrombomodulin Biomarker Activity (AID 2283051).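 Note: thrombomodulin protein level measured by ELISA 24 h after dosing.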 The following applies: primary human coronary artery smooth muscle cells; actives raise or lower the signal.

Read-out in experiment [4]: Tissue Factor, F3 (gene 2152)
In words: BSK_CASM3C_TissueFactor: BioMAP Diversity Plus: CASM3C Assay for Tissue Factor Biomarker Activity (AID 2283052).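 Note: cell surface tissue factor protein level read by ELISA.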 To be noted: primary human coronary artery smooth muscle cells; actives raise or lower the signal.

Read-out in experiment [5]: Interferon-gamma inducible Protein 10 (IP10), CXCL10 (gene 3627)
The experiment is described as follows: BSK_hDFCGF_IP10: BioMAP Diversity Plus: hDFCGF Assay for Interferon-gamma inducible Protein 10 (IP10) Biomarker Activity (AID 2283053). To be noted: primary human foreskin fibroblasts; actives raise or lower the signal. In short, it runs like this:
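ELISA read-out of IP-10 (CXCL10) from primary human skin fibroblasts, 24 h after compound addition. Gain or loss of signal versus DMSO baseline, bidirectional curve fitting.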

Read-out in experiment [6]: Urokinase-type plasminogen activator receptor (uPAR), PLAUR (gene 5329)
The experiment is described as follows: BSK_CASM3C_uPAR: BioMAP Diversity Plus: CASM3C Assay for Urokinase-type plasminogen activator receptor (uPAR) Biomarker Activity (AID 2283054).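 Note: cell-surface uPAR protein level quantified by ELISA.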 To be noted: primary human coronary artery smooth muscle cells; actives raise or lower the signal.

Read-out in experiment [7]: Vascular cell adhesion molecule 1 (VCAM1), VCAM1 (gene 7412)
The experiment is described as follows: BSK_CASM3C_VCAM1: BioMAP Diversity Plus: CASM3C Assay for Vascular cell adhesion molecule 1 (VCAM1) Biomarker Activity (AID 2283055).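 Note: VCAM-1 protein level quantified by ELISA on the cells.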 To be noted: primary human coronary artery smooth muscle cells; actives raise or lower the signal.

Read-out in experiment [8]: Collagen III, COL3A1 (gene 1281)
The experiment is described as follows: BSK_hDFCGF_CollagenIII: BioMAP Diversity Plus: hDFCGF Assay for Collagen III Biomarker Activity (AID 2283056). To be noted: primary human foreskin fibroblasts; actives raise or lower the signal. In short, it runs like this:
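Response relative to DMSO, fitted in both directions, reflects ELISA-measured collagen III in human primary skin fibroblasts 24 h after compound addition.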

Read-out in experiment [9]: Epidermal growth factor receptor (EGFR), EGFR (gene 1956)
The experiment is described as follows: BSK_hDFCGF_EGFR: BioMAP Diversity Plus: hDFCGF Assay for Epidermal growth factor receptor (EGFR) Biomarker Activity (AID 2283057). The following applies: primary human foreskin fibroblasts; actives raise or lower the signal. In short, it runs like this: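 ELISA readout of EGFR on human dermal fibroblasts (primary foreskin cells), 24 h post-dosing; bidirectional curve fit vs DMSO baseline, gain or loss of signal scored.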

Read-out in experiment [10]: Interleukin-8 (IL8), CXCL8 (gene 3576)
The experiment is described as follows: BSK_hDFCGF_IL8: BioMAP Diversity Plus: hDFCGF Assay for Interleukin-8 (IL8) Biomarker Activity (AID 2283058). The following applies: primary human foreskin fibroblasts; actives raise or lower the signal. The method, boiled down: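 Fibroblast monolayers (human foreskin, hDFCGF) received test chemical for 24 h before ELISA detection of IL-8; either increases or decreases relative to DMSO count as activity.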

Read-out in experiment [11]: Macrophage colony-stimulating factor (MCSF), CSF1 (gene 1435)
In words: BSK_hDFCGF_MCSF: BioMAP Diversity Plus: hDFCGF Assay for Macrophage colony-stimulating factor (MCSF) Biomarker Activity (AID 2283060). The following applies: primary human foreskin fibroblasts; actives raise or lower the signal. In short, it runs like this:
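fibroblasts (human foreskin, primary), 24 h post-dose; M-CSF by ELISA; bidirectional fit, DMSO = baseline.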

The nature of experiment [12]: BSK_hDFCGF_SRB: Viability Assessment in the BioMAP Diversity Plus: hDFCGF Assay (AID 2283061).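 Note: cells exposed to compound for 24 h before the read.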 The following applies: primary human foreskin fibroblasts. In short, it runs like this:
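SRB-based viability read on primary human skin fibroblasts at 24 h: TCA fixation, 0.1% dye, 560 nm. Gain or loss of signal is fitted against the DMSO negative control.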

Read-out in experiment [13]: TIMP metallopeptidase inhibitor 1 (TIMP1), TIMP1 (gene 7076)
The experiment is described as follows: BSK_hDFCGF_TIMP1: BioMAP Diversity Plus: hDFCGF Assay for TIMP metallopeptidase inhibitor 1 (TIMP1) Biomarker Activity (AID 2283062). To be noted: primary human foreskin fibroblasts; actives raise or lower the signal. In short, it runs like this:
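Bidirectional curve fitting against DMSO baseline yielded this endpoint, based on ELISA detection of TIMP-1 in primary human foreskin fibroblasts exposed to compound for 24 h.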

Read-out in experiment [14]: Monokine induced gamma interferon (MIG), CXCL9 (gene 4283)
In words: BSK_hDFCGF_MIG: BioMAP Diversity Plus: hDFCGF Assay for Monokine induced gamma interferon (MIG) Biomarker Activity (AID 2283063). To be noted: primary human foreskin fibroblasts; actives raise or lower the signal. In short, it runs like this: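 Endpoint derived by bidirectional fitting relative to DMSO; MIG quantified via ELISA in primary human foreskin fibroblasts harvested 24 h after dosing.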

Read-out in experiment [15]: Matrix Metallopeptidase 1 (MMP1), MMP1 (gene 4312)
The experiment is described as follows: BSK_hDFCGF_MMP1: BioMAP Diversity Plus: hDFCGF Assay for Matrix Metallopeptidase 1 (MMP1) Biomarker Activity (AID 2283064). The following applies: primary human foreskin fibroblasts; actives raise or lower the signal. In short, it runs like this:
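ELISA read-out of MMP1 from human foreskin fibroblasts (primary skin cells), 24 h post-dose. Gain or loss of signal was fitted bidirectionally versus DMSO negative control; cytotoxicity was checked by SRB in parallel cultures.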

Read-out in experiment [16]: Vascular cell adhesion molecule 1 (VCAM1), VCAM1 (gene 7412)
In words: BSK_hDFCGF_VCAM1: BioMAP Diversity Plus: hDFCGF Assay for Vascular cell adhesion molecule 1 (VCAM1) Biomarker Activity (AID 2283065).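 For AC50: VCAM-1 protein level quantified by ELISA after 24 h chemical exposure.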 To be noted: primary human foreskin fibroblasts; actives raise or lower the signal. In short, it runs like this:
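Measured after 24 h chemical treatment of primary human skin fibroblasts, VCAM-1 was detected by ELISA and concentration-response analysed in both directions versus DMSO vehicle.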

Read-out in experiment [17]: Plasminogen activator inhibitor-1 (PAI1), SERPINE1 (gene 5054)
The experiment is described as follows: BSK_hDFCGF_PAI1: BioMAP Diversity Plus: hDFCGF Assay for Plasminogen activator inhibitor-1 (PAI1) Biomarker Activity (AID 2283066). To be noted: primary human foreskin fibroblasts; actives raise or lower the signal. The method, boiled down: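 ELISA readout of PAI-1 from primary human skin fibroblast cultures, 24 h after compound addition. Gain or loss of signal was fitted bidirectionally against DMSO baseline.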

Read-out in experiment [18]: Intercellular Adhesion Molecule 1 (ICAM1), ICAM1 (gene 3383)
In words: BSK_KF3CT_ICAM1: BioMAP Diversity Plus: KF3CT Assay for Intercellular Adhesion Molecule 1 (ICAM1) Biomarker Activity (AID 2283067). The following applies: primary human keratinocytes with fibroblasts; actives raise or lower the signal. In short, it runs like this:
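Bidirectional curve fitting against a DMSO baseline was applied to ICAM-1 ELISA signal from primary human skin co-cultures harvested 24 h after treatment, with SRB staining of parallel wells for overt cytotoxicity.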

Read-out in experiment [19]: Interferon-gamma inducible Protein 10 (IP10), CXCL10 (gene 3627)
In words: BSK_KF3CT_IP10: BioMAP Diversity Plus: KF3CT Assay for Interferon-gamma inducible Protein 10 (IP10) Biomarker Activity (AID 2283068). To be noted: primary human keratinocytes with fibroblasts; actives raise or lower the signal. The method, boiled down: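 KF3CT co-culture (keratinocytes + foreskin fibroblasts), 24 h compound, IP-10 by ELISA; bidirectional fit vs DMSO baseline.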

`CCCCCCCCc1ccc(O)cc1`: the AC50 in experiment [1] is 36.1 µM (active); in experiment [2] it was 30.9 µM (active); in experiment [3], 34.6 µM (active); in experiment [4], 28.7 µM (active); in experiment [5], 25.8 µM (active); in experiment [6] it was 39.1 µM (active). The half-maximal activity concentration (AC50) in [7] was 33.9 µM (active); in experiment [8], 20.1 µM (active); in [10], 36 µM (active); in [11], 32.9 µM (active); in experiment [12], 26.4 µM (active); in experiment [13], 33.3 µM (active). Also, the AC50 was 34.8 µM (active) in experiment [14]; 31.9 µM (active) in [15]; 27.9 µM (active) in [16]; 14 µM (active) in [17]; 31.2 µM (active) in experiment [18]; 29.5 µM (active) in experiment [19]. In addition, the result in experiment [9] was inactive.
On to `CC(C)(c1ccccc1)c1ccc(O)c(C(C)(C)c2ccccc2)c1`, for which the AC50 in experiment [1] was 23.6 µM (active); in experiment [2], 26.8 µM (active); in experiment [3], 34.3 µM (active); in [4], 16.4 µM (active); in [5] it was 3.52 µM (active); in experiment [6] it was 29.4 µM (active). Besides, the half-maximal activity concentration (AC50) is 29.3 µM (active) in experiment [7]; 2.94 µM (active) in experiment [8]; 3.45 µM (active) in experiment [9]; 5.4 µM (active) in experiment [10]; 3.63 µM (active) in experiment [11]; 3.57 µM (active) in experiment [12]. Further, the AC50 is 4.07 µM (active) in experiment [13]; 4.86 µM (active) in experiment [14]; 4.05 µM (active) in experiment [15]; 2.79 µM (active) in experiment [16]; 3.74 µM (active) in [17]; 3.68 µM (active) in experiment [18]. Further, the AC50 in experiment [19] was 3.1 µM (active).
As for `ClCC(Cl)CCl`, the result in experiment [1], in experiment [2], in experiment [3], in experiment [4], in experiment [5] and in experiment [6] was inactive. Besides, the outcome in experiment [7], in [8], in experiment [9], in [10], in experiment [11] and in experiment [12] was inactive. The outcome in [13], in experiment [14], in [15], in experiment [16], in [17] and in [18] was inactive. In addition, in [19], the result was inactive.
In the case of `CCOP(=S)(OCC)Oc1nc(Cl)c(Cl)cc1Cl`, the result in experiment [1], in experiment [2], in [4], in [6], in [7] and in experiment [9] was inactive. The result in experiment [10], in experiment [12], in [13], in experiment [14], in [18] and in experiment [19] was inactive. Further, the AC50 is 26.9 µM (active) in [3]; 20 µM (active) in experiment [5]; 9.2 µM (active) in experiment [8]; 11.9 µM (active) in [11]; 4.93 µM (active) in [15]; 7.1 µM (active) in experiment [16]. Also, the AC50 in experiment [17] was 13.3 µM (active).
As for `O=[N+]([O-])c1ccc(O)c([N+](=O)[O-])c1`, the result in experiment [1], in experiment [2], in experiment [3], in [4], in [5] and in [6] was inactive. Besides, the outcome in experiment [7], in [8], in experiment [9], in [10], in [11] and in experiment [12] was inactive. Also, the result in experiment [13], in experiment [14], in [15], in experiment [16], in experiment [17] and in experiment [18] was inactive. Moreover, the result in experiment [19] was inactive.
Regarding `Oc1ccc(-c2ccccc2)cc1`, the outcome in experiment [1], in experiment [3], in experiment [5], in experiment [6], in experiment [7] and in experiment [8] was inactive. Besides, the outcome in experiment [9], in experiment [10], in experiment [11], in experiment [12], in experiment [13] and in experiment [14] was inactive. Moreover, the result in [15], in experiment [16], in experiment [17], in experiment [18] and in experiment [19] was inactive. For the same molecule, the AC50 in experiment [2] was 3.97 µM (active); in experiment [4], 20 µM (active).
